KLK7 zymogen act: activates the human kallikrein-7 zymogen; purified proKLK7, EDANS-DABCYL substrate fluorescence; 100% is mature enzyme control, 0% vehicle; activation, % at 7 µM; hit rate 0.9% among 370,000; AID 652039;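 active = activation above the mean of all tested compounds plus 3 SD, computed per campaign excluding outliers beyond control limits, cut at about 13% in these data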
Target sequence (P49862 whole entry, looked up): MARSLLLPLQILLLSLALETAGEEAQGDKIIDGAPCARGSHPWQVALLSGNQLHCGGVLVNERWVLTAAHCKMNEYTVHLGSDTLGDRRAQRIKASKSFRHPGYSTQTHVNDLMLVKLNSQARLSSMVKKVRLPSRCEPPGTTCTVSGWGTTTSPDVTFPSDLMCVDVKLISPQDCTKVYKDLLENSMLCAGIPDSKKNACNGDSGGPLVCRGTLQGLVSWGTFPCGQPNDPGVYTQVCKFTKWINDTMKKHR
ADAM10 inh: ADAM10 inhibition, QFRET primary screen; O14672; recombinant ADAM10, EDANS/DABCYL FRET peptide cleavage, 3 h; hit rate 0.62% among 370,000; inhibition, % at 7 µM;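 active = inhibition above a per-campaign cutoff equal to the mean of compounds falling between control-based bounds plus 3 SD, cut at about 20% in these data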
HGIII-sPLA2 inh: Inhibits HGIII-sPLA2 liposome hydrolysis, primary screen. inhibition, % at 12.2 µM. AID 743126. QFRET BODIPY PC-A2 liposome hydrolysis, fluorescence. hit rate 0.56% among 370,000;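 active = inhibition above mean plus 3 SD of compounds lying within the high and low control bounds, cut at about 19% in these data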
ADAM17 inh: inhibitors of human ADAM17; inhibition, % at 6.95 µM; recombinant ADAM17, EDANS/DABCYL FRET peptide cleavage; hit rate 0.83% among 370,000; AID 720648;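 active = inhibition above the mean of compounds lying between control limits plus 3 SD, set per campaign, cut at about 8.5% in these data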
CendR NRP1 mod: modulators of CendR peptide binding to human neuropilin-1. O14786. FAM-RPARPAR peptide binding to NRP-1, fluorescence polarization. inhibition, % at 25 µM. hit rate 0.85% among 360,000. AID 602438;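 active = inhibition or corrected inhibition above about 18%, plus a signal ratio from 0.5 to 1.5, limit read from the data, passing the limit was not always enough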
ADAM10 confirm: confirmation of inhibitors of human ADAM10; shares compounds with ADAM10 inh; ADAM10 QFRET peptide cleavage, EDANS fluorescence; inhibition, % at 6.95 µM; hit rate 1% among 2,100;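 active = inhibition above about 20% chosen separately for each screening run, limit read from the data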
ADAM17 counter: counter-screen for ADAM10 exosite inhibitors: inhibitors of human ADAM17; shares compounds with ADAM10 inh; ADAM17 QFRET peptide cleavage, EDANS fluorescence; inhibition, % at 6.95 µM; hit rate 0.5% among 2,100; AID 743214;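 active = mean triplicate inhibition above the solvent-only control wells' mean plus 3 SD, cut at about 12% in these data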
Of the large screens only hits and unclear results are named; the others gave an inactive call (follow-up assays come after a bar, where shown); ! = not confirmed by another sample. Most compounds without a hit are left out; they make up all but 3.4% or so of the library.

Cc1cccc(Cn2cc(CN3CC(N4CCN(CCOC(=O)c5cc6ccccc6o5)CC4)CS3(=O)=O)nn2)c1 (stereo not given)	none (no result: CendR NRP1 mod)
CCn1c(Cc2cccs2)nnc1SCC(=O)Nc1ccc(OCc2ccccc2)cc1	none (no result: CendR NRP1 mod)
CCC(C)Sc1ccc([C@H]2N[C@@](C)(C(=O)OC)[C@H]3C(=O)N(C)C(=O)[C@@H]23)cc1OC (stereo not given in full)	none
C=CCN1C(=O)[C@@H](CC(=O)N2CCCC2)[C@]2(C(=O)OC)CCCCC=C12	none (no result: CendR NRP1 mod)
O=[N+]([O-])c1cnc2ccccc2c1Sc1ccccc1	none (no result: KLK7 zymogen act, CendR NRP1 mod)
CSc1ccc(Cn2c(C)c(C(=O)NCc3ccc(Cl)c(Cl)c3)sc2=O)cc1	ADAM10 inh 21 | ADAM10 confirm inactive | ADAM17 counter inactive
CC(=O)Oc1ccc2ccccc2c1C(NC(=O)Cc1ccccc1)c1ccc(Cl)cc1 (stereo not given)	ADAM10 inh 22 | ADAM10 confirm inactive | ADAM17 counter inactive
CC(=O)c1ccc(OCC(=O)N2CCN(S(=O)(=O)c3ccc(C)cc3C)CC2)cc1	ADAM10 inh 83.8 | ADAM10 confirm inactive | ADAM17 counter inactive
CCOC(=O)[C@]12CCCC=C1N(Cc1ccc(Cl)cc1Cl)C(=O)[C@H](CC(=O)NCCc1ccccc1OC)C2	ADAM10 inh 22.7 | ADAM10 confirm inactive | ADAM17 counter inactive
CC(C)C[C@H](NC(=O)c1[nH]cnc1C(=O)Nc1ccc(CNC(=O)OC(C)(C)C)cc1)C(=O)OC(C)(C)C	ADAM10 inh 25, ADAM17 inh 9.1 | ADAM10 confirm 25 | ADAM17 counter inactive
Cc1ccc(S(=O)(=O)n2ccc(-c3c(-c4ccccc4)noc3C)n2)cc1	none (no result: CendR NRP1 mod)
Cc1ccccc1Cn1cc(CN2[C@H](C)COc3cc(Br)ccc3S2(=O)=O)nn1	none (no result: CendR NRP1 mod)
Cc1ccc(Cn2nnc3c(=O)[nH]c(C4CCN(S(=O)(=O)c5ccc(S(=O)(=O)NC6CC6)cc5)CC4)nc32)cc1	ADAM10 inh 20 | ADAM10 confirm inactive | ADAM17 counter inactive
O=C(O)[C@H](Cc1ccccc1)NC(=O)N1CCC(Cc2ccccc2)CC1	none
Cc1cc(C)cc(C(=O)OCCCN(C)C2CN(Cc3cn(Cc4ccccc4Cl)nn3)S(=O)(=O)C2)c1 (stereo not given)	none (no result: CendR NRP1 mod)
OC(c1ccccc1)(c1nc(-c2ccc(F)c(Cl)c2)cs1)C(F)(F)F (stereo not given)	ADAM10 inh 22 | ADAM10 confirm inactive | ADAM17 counter inactive
C[C@H]1[C@@H]2C[C@@]3(O[C@H](c4ccccn4)N=C3C[C@@H]1c1ccccc1)N(Cc1ccncc1)C2=O	none (no result: CendR NRP1 mod)
CC1(C)SC(=S)N(/N=C/c2ccccc2)C1N(O)C(=O)Nc1ccc([N+](=O)[O-])cc1 (stereo not given)	ADAM10 inh 22 | ADAM10 confirm inactive | ADAM17 counter inactive
CCCCOCCCNC(=O)C[C@H]1C[C@@]2(C(=O)OC)C(=C[C@H](C(C)(C)C)O[C@@H]2C)N(Cc2cccc3ccccc23)C1=O	ADAM10 inh 21.2 (no result: CendR NRP1 mod) | ADAM10 confirm inactive | ADAM17 counter inactive
CC(C)(C)c1cc[n+](-c2[nH]c(=O)sc2/C=N/N=C(\[O-])c2cccnc2)cc1	none
CSc1ccc(CSCC(=O)N2CCN(S(=O)(=O)c3ccc(C)cc3C)CC2)cc1	ADAM10 inh 24.0 | ADAM10 confirm inactive | ADAM17 counter inactive
CSc1ccc(Cn2c(C)c(C(=O)NCc3ccc4c(c3)OCCO4)sc2=O)cc1	ADAM10 inh 20 | ADAM10 confirm inactive | ADAM17 counter inactive
CCOC(=O)CC[C@@H]1CC[C@]2(CCCN(Cc3cccs3)C2)O1	none (no result: CendR NRP1 mod)
CC(=O)[C@H]1CC[C@H]2[C@@H]3CCC4=CC(=O)CC[C@]4(C)[C@H]3CC[C@]12C	ADAM10 inh 21! | ADAM10 confirm inactive | ADAM17 counter inactive

High-throughput results: PubChem, several laboratories
